From PubChem
TEAD-YAP inh: TEAD-YAP interaction inhibition; 1.4% of 640,000 active; HEK-TIYL cells, TEAD-Gal4/YAP UAS-luciferase luminescence; inhibition, % at 9.12 µM; in the data active = inhibition above about 32%;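 note: 0% = median of test compound wells and 100% = reference inhibitor wells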
FBW7 act: human FBW7 E3 ligase activation, primary screen. normalized activity (activation), % at 26.1 µM. AlphaScreen FBW7–phospho-cyclin E peptide binding, activator screen. AID 1259310. Q969H0. 0.13% of 650,000 active; in the data active = normalized activity above about 1.9%;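 note: purified mutant Fbw7 with reduced substrate affinity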
GPR151 activ: activators of human GPR151; Q8TDV0; PathHunter beta-arrestin GPR151 cells, luminescence; activation, % at 11.2 µM; 1% of 650,000 active; AID 1508602; in the data active = activation above about 4.9%;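 note: 0% = median of compound wells and 100% = cells with positive control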
MITF inh: human MITF inhibition, primary screen; inhibition, % at 2.6 µM; 0.91% of 650,000 active; AID 1259374; AlphaScreen MITF homodimerization, bead proximity signal; O75030; in the data active = inhibition above about 50%;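 note: 0% = vehicle wells with protein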
GPR151 conf act: human GPR151 activation, confirmation screen; shares compounds with GPR151 activ; GPR151 PathHunter beta-arrestin cells, luminescence, 90 min; % of EA-reagent control over plate median; activation, % at 11.2 µM; 6,700 tested, under 10 active; AID 1508609;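 active = mean percent activation across replicates above the confirmation screen cutoff of 4.91%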
GPR119 ag: GPR119 activation, counter-screen for GPR151 activators | AID 1508611 | GPR119 PathHunter beta-arrestin cells, luminescence, 90 min; 0 = compound-well median, 100 = enzyme-acceptor control | 0.3% of 6,700 active | activation, % at 11.2 µM | shares compounds with GPR151 activ;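 active = mean percent activation in the counterscreen above 29.09%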;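 note: counterscreen on off-target GPR119 to flag nonselective hits from the GPR151 activator screen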
Target sequence (Q8TDV5 whole entry, looked up): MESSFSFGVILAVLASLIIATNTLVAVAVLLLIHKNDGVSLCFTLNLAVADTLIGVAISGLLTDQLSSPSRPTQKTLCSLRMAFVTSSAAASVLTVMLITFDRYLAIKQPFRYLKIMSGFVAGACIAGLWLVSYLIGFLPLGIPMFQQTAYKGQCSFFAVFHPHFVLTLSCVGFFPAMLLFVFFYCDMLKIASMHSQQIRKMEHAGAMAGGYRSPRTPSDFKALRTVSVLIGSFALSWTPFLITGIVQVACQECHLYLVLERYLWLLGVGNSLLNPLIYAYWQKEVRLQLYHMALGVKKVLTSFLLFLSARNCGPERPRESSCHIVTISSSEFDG
Starred values were filed as active, the others as inactive; . = no result shown; ! = a repeat was not active. Shown are actives, neighbours in structure and some others; about 3.4% of the full set was active somewhere.

SMILES | TEAD-YAP inh | FBW7 act | GPR151 activ | MITF inh | GPR151 conf act | GPR119 ag
OC1CCN(c2cc(-c3ccccc3)nc(-c3cccnc3)n2)CC1 | 7.5 | 0.4 | -1.4 | 12.2 | . | .
Cc1nc(N2CCCC2)c2ccsc2n1 | -3.5 | 0.0 | 0.6 | 2.8 | . | .
CC(=O)Nc1ccc(NC(=O)c2ccc3nc(-c4ccc(C(=O)NC5CC5)cc4)sc3c2)cc1 | 9.9 | 0.0 | 11.1* | 2.3 | 0.5 | 3.1
NC(=O)COc1ccc(/C=N/NC(=O)c2ccc(CN3CCOCC3)cc2)cc1 | 1.9 | 0.0 | 5.7* | 6.1 | 0.4 | 5.6
CCOC(=O)c1ccc(NC(=S)NNC(=O)Cc2cccn2C)cc1 | 2.7 | 0.0 | 10.0* | 9.6 | 0.9 | 6.8
CCC(=O)OC1=C(C)C2C3C(=O)N(c4ccccc4F)C(=O)C3C1(C)C1C(=O)N(c3ccccc3F)C(=O)C21 (centres undefined) | 1.9 | 0.3 | 0.2 | 7.3 | . | .
COc1cc(C2C(C#N)=C(N)Oc3n[nH]c(-c4cccc([N+](=O)[O-])c4)c32)cc(OC)c1O (centres undefined) | 10.5 | 0.0 | 6.0* | 0.7 | -0.6 | 8.1
CCOC(=O)/C(C#N)=C(\O)c1ccc(NC(=O)CCC(=O)O)cc1 | -7.0 | 0.1 | -0.5 | -15.9 | . | .
Cc1cnc(Nc2ccc(-n3ccnc3)cc2)nc1NCCN(C(C)C)C(C)C | -1.4 | -0.1 | 7.0* | -3.2 | -0.2 | -0.7
CC(C)CCNC(=O)c1c(O)c2cccc3c2n(c1=O)CC3 | -2.1 | -0.2 | 7.0* | 1.2 | -0.5 | -10.7
COCCNC(=O)c1ccc(Cl)cc1 | -3.3 | 0.4 | 0.0 | 7.7 | . | .
O=C(Cn1nc2oc3ccccc3n2c1=O)NC1CCCC1 | 2.5 | -0.1 | 7.8* | -4.4 | 0.5 | 8.9
CN(c1ccc(C(=O)N/N=C/c2ccc3c(c2)OCO3)cc1)S(=O)(=O)c1ccccc1 | -2.6 | -0.1 | 0.8 | 3.5 | . | .
CC12CCC(C(=O)NCc3ccccc3)(OC1=O)C2(C)C (centres undefined) | 7.1 | -0.1 | 5.3* | -14.8 | 0.4 | 7.4
O=C(Nc1ccc(Cl)cc1)C1c2cccc[n+]2CC(=O)N1c1ccc(O)cc1 (centres undefined) | -2.0 | -0.1 | 0.8 | -0.7 | . | .
O=C(CN(CCc1ccccc1)S(=O)(=O)c1cc(Cl)ccc1Cl)N1CCCC1 | -3.1 | 0.0 | 18.0* | 21.5 | -0.1 | -12.8
CN(Cc1cn(-c2ccccc2)nc1-c1ccc(Cl)cc1)C(=O)CCC(=O)O | -9.9 | 0.8 | 5.6* | 18.1 | -0.7 | -6.0
CC(=O)CC/C=C(\C)CCC=C(C)C | 4.0 | 0.0 | 6.1* | 4.9 | -0.8 | -2.7
O=C(c1ccc(Br)cc1)C1C2C(=O)C3OCC(O3)C12 (centres undefined) | -23.0 | 0.0 | 8.0* | -4.4 | 1.3 | 14.2
Cc1cccc2cc(CN(Cc3ccco3)Cc3nnnn3C(C)(C)C)c(=O)[nH]c12 | 1.8 | 0.3 | 6.2* | 2.8 | -0.4 | 1.6
Cc1ccccc1/C=C1\N=C(c2ccc(C)c([N+](=O)[O-])c2)OC1=O | 5.1 | 0.0 | 1.0 | -19.8 | . | .
Cc1c(Cl)cccc1Nc1ccccc1C(=O)O | -6.0 | 0.2 | 7.5*! | -0.6 | 0.1 | 5.7
C=CCS/C(=C(/C#N)C(N)=O)c1cc2c([nH]1)CCCC2 | -1.6 | -0.2 | 8.6* | 6.1 | 0.1 | 5.3
O=C(CSc1nc(-c2cccc([N+](=O)[O-])c2)cs1)N1CCCCCC1 | -19.6 | 0.0 | 0.6 | -10.3 | . | .
O=[N+]([O-])c1cccc(C2SCCN2S(=O)(=O)c2ccc(Br)cc2)c1 (centres undefined) | 4.8 | 0.1 | 5.8* | 12.5 | -0.6 | -17.3
SMILES | TEAD-YAP inh | FBW7 act | GPR151 activ | MITF inh | GPR151 conf act | GPR119 ag
Cn1nc(-c2ccc(OCC(N)=O)cc2)c2ccccc2c1=O | -21.0 | 0.0 | -0.5 | 8.5 | . | .
CCOCCCNC(=O)/C(C#N)=C/c1c(Oc2ccc(C)cc2)nc2c(C)cccn2c1=O | 18.5 | -0.1 | -0.4 | 10.2 | . | .
O=C(N/N=C\c1ccc(Br)cc1)c1cc([N+](=O)[O-])cc([N+](=O)[O-])c1 | -2.8 | -0.1 | -0.7 | 2.9 | . | .
CCOC(=O)COc1ccc2ccccc2c1/C=C/[N+](=O)[O-] | -11.5 | 0.0 | -0.1 | -1.0 | . | .
COc1ccc(-n2nc3c(c2NC(=O)c2cc(Cl)ccc2Cl)CSC3)cc1 | 14.8 | 0.0 | -0.9 | 5.4 | . | .
O=C1OC(c2ccccc2Br)=N/C1=C\c1ccc(I)cc1 | 6.0 | 0.0 | 5.3* | 13.0 | -0.9 | -10.5
Cc1ccccc1Nc1nc(N)nc(COC(=O)c2ccc(F)cc2F)n1 | -3.8 | 0.0 | 0.9 | -9.5 | . | .
OCCC1CCCCN1c1ccnc2c(-c3ccc(CO)cc3)cnn12 (centres undefined) | -26.8 | -0.1 | -0.5 | -1.4 | . | .
COc1ccc(N2CCN(C(=O)c3ccc4c(c3)C(=O)N(c3cc(C)on3)C4=O)CC2)cc1 | 0.4 | 0.1 | 1.3 | 4.9 | . | .
CCOc1ccc(S(=O)(=O)N2CCC(C(=O)OCC(=O)c3ccc[nH]3)CC2)cc1 | -0.6 | 0.1 | 0.4 | 7.5 | . | .
COc1ccccc1C(=O)NCc1nnc(SCC(=O)N2N=C(c3cccs3)CC2c2ccc(F)cc2)n1-c1ccc(F)cc1 (centres undefined) | -1.4 | 0.1 | -0.6 | 6.8 | . | .
COCCCn1c(C(=O)N(C)Cc2ccccc2)cc2c(=O)n3cccc(C)c3nc21 | -12.5 | 1.8 | 4.1 | 8.0 | . | .
O=C(NCc1ccccc1)C1(c2ccccc2)CCN(S(=O)(=O)c2ccccc2)CC1 | 4.7 | 0.1 | 5.6* | -8.3 | -0.5 | -12.3
O=C(Nc1ccc(Cl)c(Cl)c1)C1OC2OC3(CCCCC3)OC2C2OC3(CCCCC3)OC12 (centres undefined) | 4.5 | 0.0 | -0.2 | 8.1 | . | .
Cc1ccnc(NC(c2cccc(O)c2)c2ccc3ccc(C)nc3c2O)c1 (centres undefined) | 13.5 | -0.1 | -0.4 | 4.9 | . | .
Cc1cc(C(=O)NC(C)C(=O)O)cc(C)c1[N+](=O)[O-] (centres undefined) | 2.3 | 0.0 | 5.0* | 0.1 | 0.3 | 0.1
CC(CCc1ccccc1)NC(=O)Cn1c(CO)nc2ccccc21 (centres undefined) | 5.1 | 0.0 | 6.2* | -10.9 | 0.3 | 9.6
CCOC(=O)CSc1nc2ccc(NC(=O)CSCC(=O)Nc3ccccc3)cc2s1 | 1.8 | 0.0 | 4.9* | -1.7 | 0.5 | 6.4
CCNS(=O)(=O)c1ccc(NC(=O)Nc2cccc([N+](=O)[O-])c2)cc1 | 1.5 | -0.2 | 13.2* | 4.6 | 0.0 | 2.5
Cc1cc(C)nc(Oc2ccccc2F)n1 | -1.6 | 0.0 | 0.3 | 3.6 | . | .
CN(CC(=O)NC1CCCc2ccccc21)S(=O)(=O)c1ccc(Br)s1 (centres undefined) | 1.3 | -0.1 | 11.5* | 0.8 | -0.1 | -3.7
O=C(Cn1ccc(=O)[nH]c1=O)NCc1ccc(Cl)cc1 | 2.9 | 0.1 | 1.0 | 6.4 | . | .
CC1Sc2cc(S(=O)(=O)CCC(=O)NC3CCCC(C)C3C)ccc2NC1=O (centres undefined) | 15.1 | -0.2 | 5.1* | -1.7 | 0.6 | 7.9
C=COCC(COC=C)(COC=C)COC=C | 1.4 | -0.1 | 5.2* | 13.5 | 0.5 | 1.1
